Data from PubChem BioAssay AID504332 (National Center for Advancing Translational Sciences (NCATS), 2011).
The whole screen tested about 350,000 compounds, of which about 31,000 (8.9%) were called active. Another 15% or so got no clear call; they are omitted. Calls come from the whole dose curve; as a rule, active = well fitted inhibition curve with a large enough effect; inconclusive = small, poorly fitted or top-dose-only effect; inactive = no such curve, though single readings can be large or run the other way. Many of the other results were omitted from the sample, so actives are more common in it than they were.

target: Histone-lysine N-methyltransferase EHMT2 (Homo sapiens) (UniProt Q96KQ7); experiment: qHTS Assay for Inhibitors of Histone Lysine Methyltransferase G9a; details: G9a H3K9 monomethylation, AlphaScreen, 2 h; series mostly up to 59 µM; activity, negative = inhibition: at the top concentration; note: nearly all actives have a fitted effect of over 75% in size
Sequence (Q96KQ7 913-1193 limits assumed): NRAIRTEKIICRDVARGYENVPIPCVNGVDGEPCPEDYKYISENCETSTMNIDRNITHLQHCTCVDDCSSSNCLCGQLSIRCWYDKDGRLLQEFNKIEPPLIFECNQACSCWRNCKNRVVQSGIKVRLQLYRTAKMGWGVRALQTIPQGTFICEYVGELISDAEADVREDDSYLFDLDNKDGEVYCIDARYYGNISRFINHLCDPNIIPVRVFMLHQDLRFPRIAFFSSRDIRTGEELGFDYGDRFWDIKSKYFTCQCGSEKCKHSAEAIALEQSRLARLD
Outline: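 Compounds were preincubated with 20 nM G9a for 15 min, after which biotinylated H3K9 peptide (500 nM) and SAM (20 uM) started a 2 h room-temperature reaction. Monomethylated product was quantified by antibody-based AlphaScreen chemiluminescence.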
% is set by controls: 0 for no effect and ±100 for the full control effect; potency is the fitted concentration of half-maximal effect.

SMILES	activity, negative = inhibition	Potency
N#Cc1cnn2cc(CCN3CCOCC3)c(-c3ccc(F)cc3)nc12	5.85% [at 102 µM] (inactive)	
O=C(Nc1ccc(S(=O)(=O)N2CCc3ccccc3C2)cc1)c1ccccc1	46.5% [at 12.7 µM] (inactive)	
COC(=O)c1ccc(COc2ccc(/C=C/C(=O)c3ccc(OC)c(CSCC(=O)O)c3)cc2OC)cc1		39.8 µM (active)
CCOC(=O)[C@H]1[C@H]2COc3ccc(Cl)cc3[C@@H]2N2C(=O)c3cc(C)ccc3NC(=O)[C@@]12C	28% [at 2.33 µM] (inactive)	
CC(C)NC(=O)C1CCC(Cn2c(=O)c3sccc3n(Cc3ccc(F)cc3)c2=O)CC1 (stereo unspecified)	9.1% (inactive)	
COc1ccc(F)cc1S(=O)(=O)NCC(c1ccc2c(c1)OCO2)N1CCN(C)CC1 (stereo unspecified)		50.1 µM (active)
CCC(CC)c1nnc(NC(=O)C2=COCCO2)s1		39.8 µM (active)
O=C(OCC(=O)N1CCN(C(=O)c2ccco2)CC1)c1ccc(Cl)c(Cl)c1	16.1% [at 12.7 µM] (inactive)	
COc1cccc2c1cc1c(=O)n(CC(=O)N3CCN(c4cccc(Cl)c4)CC3)nc(C)n12	0.803% (inactive)	
O=C1CCc2cc(S(=O)(=O)Nc3ccc(C(F)(F)F)cc3)cc3c2N1CC3	-22.3% [at 0.501 µM] (inactive)	
O=C(NCCOCc1ccc(Cl)cc1)c1ncn[nH]1	4.12% (inactive)	
O=C(CSc1ccc(-c2ccccn2)nn1)Nc1ccccc1	-8.09% [at 102 µM] (inactive)	
Cc1c(Cl)cccc1NC(=O)N1CCN(C(=O)c2nsc3ccccc23)CC1	5.81% (inactive)	
O=c1[nH]c(=O)n(Cc2ccco2)c2c1C(C(F)(F)F)(C(F)(F)F)N=C(c1ccco1)N2		50.1 µM (active)
O=C(CCn1ccc2cc(S(=O)(=O)N3CCCC3)ccc21)NCc1cccc(Cl)c1	-5.24% (inactive)	
Cc1cc2nc3n(c2cc1C)CC1CC(C(=O)NCCC(C)C)N(C)C31 (stereo unspecified)	5.1% [at 12.7 µM] (inactive)	
CC(CN1CCOCC1)c1ccccc1 (stereo unspecified)	-32% (inactive)	
COc1ccccc1CNS(=O)(=O)c1cc(Br)cc2c1N(C(C)=O)C(C)C2 (stereo unspecified)	2.53% (inactive)	
Cc1oc2c(c1C(=O)Nc1ccc(F)c(F)c1)C1=NCCN1C=N2	6.48% (inactive)	
CC(=O)C[C@@H](O)CC(=O)[C@H]1OC(=O)CCCCCCc2ccccc21	7.19% [at 0.501 µM] (inactive)	
CN1C(=O)c2ccccc2Sc2ccc(NC(=O)Cc3ccc(Cl)cc3)cc21	6.98% (inactive)	
O=C(COC(=O)Cn1cnc2ccccc21)Nc1cccc2c1C(=O)c1ccccc1C2=O		12.6 µM (active)
COc1ccccc1-c1nnc(NC(=O)c2cccc(N3C(=O)CCC3=O)c2)o1		1.41 µM (active)

SMILES	activity, negative = inhibition	Potency
COc1ccc(CCC(=O)NCCc2csc(-c3ccc(Cl)cc3)n2)cc1	14.9% (inactive)	
O=C(Nc1ccc(OC(F)(F)F)cc1)C1CCCN(S(=O)(=O)c2ccc(Br)s2)C1 (stereo unspecified)	14.2% (inactive)	
COc1cccc(/C=C/C(=O)OCC(=O)N2CCN(c3ccccc3)CC2)c1	-4.22% [at 12.7 µM] (inactive)	
COc1ccc(NC(=O)CSc2nnc(C3CC3)n2C)cc1S(=O)(=O)N1CCCCC1	-4.19% (inactive)	
CCN(CC(=O)Nc1ccc(OC)cc1)C(=O)CSCc1ccc(C)cc1	-8.18% [at 12.7 µM] (inactive)	
Cn1ccsc1=NC(=O)c1cc(S(=O)(=O)N2CCOCC2)ccc1Cl	2.99% [at 102 µM] (inactive)	
CN(C)C(=O)COC(=O)c1cccc(S(=O)(=O)N2CC3(C)CC2CC(C)(C)C3)c1 (stereo unspecified)	16.1% (inactive)	
CC1=C(C(N)=O)C(c2ccc3c(c2)OCO3)n2nc(-c3cccc(C)c3)nc2N1 (stereo unspecified)		0.355 µM (active)
O=C(NCCc1ccc(F)cc1)c1ccc(S(=O)(=O)N2CCCCC2)cc1	-29.8% [at 102 µM] (inactive)	
CCOc1ccc(NC(=O)NNC(=O)c2ccc(Cl)cc2Cl)cc1	11.1% [at 102 µM] (inactive)	
CON(C)S(=O)(=O)c1ccc2c(c1)NC(=O)C1CCCN21 (stereo unspecified)		25.1 µM (active)
CC(=O)c1nc2ccccc2n1Cc1ccccc1	4.37% [at 102 µM] (inactive)	
Cc1cccc(N2C(=O)C3C(c4ccccc4)OC4(C(=O)c5ccccc5C4=O)C3C2=O)c1 (stereo unspecified)	-13.5% (inactive)	
Cc1cccnc1NC(=O)CSc1nnc(COc2ccc(C(C)C)cc2)n1C	-14% [at 102 µM] (inactive)	
CC(=O)c1ccccc1NC(=O)C1CC(=O)N(c2ccc3c(c2)OCCO3)C1 (stereo unspecified)	5.62% (inactive)	
COc1ccc(S(=O)(=O)N2CCC(C(=O)NCCC(=O)NCc3cccc(OC)c3)CC2)cc1	7.88% [at 102 µM] (inactive)	
O=C(Nc1ccc2c(c1)OCO2)c1ccc(N2C(=O)c3ccccc3C2=O)cc1	7.92% [at 102 µM] (inactive)	
OCCN1CCN(c2nnc(-c3ccccc3)c3ccccc23)CC1	-2.01% [at 102 µM] (inactive)	
Cc1ccc(OCc2n[nH]c(=S)n2-c2ccccc2)cc1		1.58 µM (active)
O=C(NCc1ccccn1)c1c(O)c2c([nH]c1=O)CCCC2	13.7% (inactive)	
O=C(O)CCC(=O)NCc1ccc2[nH]c3c(c2c1)CCCC3		50.1 µM (active)
Cc1cccc(OCCNC(=O)CSc2ccc(C(F)(F)F)cc2[N+](=O)[O-])c1	5.94% (inactive)	
Cc1cccc(N2CCN(C(=O)c3cccc(N4C(=O)C5C6C=CC(C6)C5C4=O)c3)CC2)c1C (stereo unspecified)	-4.69% [at 102 µM] (inactive)	

SMILES	activity, negative = inhibition	Potency
CNC(=S)NNC(=O)c1ccc(N(C)C)cc1	-38.7% [at 102 µM] (inactive)	
CCC1S/C(=N/N=C/c2ccco2)NC1=O (stereo unspecified)	9.88% [at 102 µM] (inactive)	
CC1CCCCN1S(=O)(=O)c1ccc(F)c(C(=O)Nc2ccccc2C(F)(F)F)c1 (stereo unspecified)	11.3% (inactive)	
Cc1ccnc(N2C(=O)c3ccccc3C2Nc2ccc3c(c2)OCCO3)c1 (stereo unspecified)		79.4 µM (active)
Cn1c(=O)c2c(nc(SCC(=O)Nc3ccc(F)cc3)n2Cc2ccc(Cl)cc2)n(C)c1=O	10.3% (inactive)	
Oc1c(C(c2ccco2)N2CCC3(CC2)OCCO3)sc2ncnn12 (stereo unspecified)		35.5 µM (active)
Cc1cccc(-n2ncc(C(=O)N3CCc4ccccc4C3)c2C2CCN(C(=O)OC(C)(C)C)CC2)c1	-1.5% (inactive)	
COc1ccccc1-n1ccnc1SCC(=O)NC(C)(C)C	19.7% [at 102 µM] (inactive)	
CCOC(=O)c1c(-n2cnnn2)sc(C)c1C		8.91 µM (active)
Cc1cc(C(=O)N/N=C/c2ccc(N3CCOCC3)cc2)c(C)o1	-36.2% [at 102 µM] (inactive)	
O=S(=O)(NCC(c1ccccc1)N1CCc2ccccc21)c1ccccc1 (stereo unspecified)		15.8 µM (active)
Cc1ccc(Cl)cc1N1CCN(C(=O)CN2C(=O)COc3ccc(S(=O)(=O)N4CCOCC4)cc32)CC1	0.165% (inactive)	
CN(CC(=O)NCCc1ccc(F)cc1)CC(=O)Nc1ccc(F)c(F)c1F	-24.2% [at 102 µM] (inactive)	
CC1CCCCN1S(=O)(=O)CCNC(=O)c1ccccc1 (stereo unspecified)	-22.2% [at 102 µM] (inactive)	
COc1ccc(-c2cn3c(C)c(C(=O)Nc4cc(C)cc(C)c4)sc3n2)cc1	4.02% (inactive)	
Cc1cccc(Nc2nc(C)nc(N)c2S(=O)(=O)c2ccccc2)c1	4.77% (inactive)	
COc1ccc(C(=O)Nc2cc(C)ccc2NC(=O)COc2ccccc2)cc1	22.1% (inactive)	
CC(Sc1nnc(COc2ccccc2)n1-c1ccccc1)C(=O)O (stereo unspecified)	9.68% [at 0.501 µM] (inactive)	
CCOC(=O)C1=C(C)NC2=C(C(=O)CC(C)(C)C2)C1c1ccsc1 (stereo unspecified)	1.73% [at 12.7 µM] (inactive)	
O=C(c1ccc(Cl)cc1)n1nc(-c2cccnc2)nc1NCc1ccc(F)cc1	8.04% (inactive)	
Cc1cccc(N2C(=O)CC(SC(N)=Nc3ccccc3)C2=O)c1 (stereo unspecified)	-5.18% [at 102 µM] (inactive)	
N#CC1(NC(=O)COC(=O)CCN=C2NS(=O)(=O)c3ccccc32)CCCCC1		79.4 µM (active)
Cc1nn(-c2ccccc2)c(C)c1NC(=O)COc1ccc(Cl)cc1Cl	26.6% (inactive)	

SMILES	activity, negative = inhibition	Potency
O=C(/C=C/c1ccccc1)N/C(=C/c1ccccc1)C(=O)Nc1ccccc1O	-41.1% [at 102 µM] (inactive)	
CCN(CC)CCn1c2c(c(SCC(=O)Nc3ccc(C(C)C)cc3)nc1=O)CCC2	-34.3% [at 102 µM] (inactive)	
COc1ccc(C(=O)C2CCCN(Cc3ccc4nonc4c3)C2)c(C)c1 (stereo unspecified)	88.2% [at 102 µM] (inactive)	
S=C(NCc1ccc(Cl)cc1)NC1CCCCC1	8.97% (inactive)	
Cc1ccc(Nc2nc(N3CCOCC3)nc(N3CCOCC3)n2)cc1Cl	32.7% (inactive)	
Cn1c(SCC(=O)N2CCCc3ccccc32)ncc(C(=O)Nc2ccc(F)cc2)c1=O	-2.34% (inactive)	
CCC(=O)N1CCc2cc(Br)cc(S(=O)(=O)CCC(=O)NCc3ccccc3OC)c21	-8.43% (inactive)	
COc1ccc(-c2noc(CSc3nc(C)cc(=O)[nH]3)n2)cc1OC	5.63% (inactive)	
CCOC(=O)c1sc2nc(SC)nc(-c3ccccc3)c2c1N	22.6% [at 12.7 µM] (inactive)	
CC(C)(C)c1ccc(Oc2ccc(N)cc2)cc1		50.1 µM (active)
O=S(=O)(NCC(c1ccco1)N1CCOCC1)c1cc(F)ccc1F (stereo unspecified)	-0.918% (inactive)	
O=C(NNC(=O)c1cccc(S(=O)(=O)Nc2ccc(Cl)cc2)c1)c1ccc(=O)[nH]c1	17.2% [at 12.7 µM] (inactive)	
CCc1ccccc1NC(=O)CSc1nc(C)c(C(=O)Nc2ccccc2)c(-c2ccc(Cl)cc2)c1C#N	24.8% (inactive)	
N#CC1=C(N)Oc2n[nH]c(CSc3ccccc3)c2C12C(=O)Nc1ccccc12 (stereo unspecified)	-4.68% (inactive)	
CCC(=C/c1sc2ccc3ccccc3c2[n+]1C)/C=C1\Sc2ccc3ccccc3c2N1C		3.16 µM (active)
COc1ccc(NC(=O)c2ccco2)cc1NC(=O)COc1ccc(C)c(C)c1	-5.49% (inactive)	
Cc1cc(C)cc(NC(=S)NCCCN2CCOCC2)c1	18% (inactive)	
CCc1ccccc1NC(=O)Cn1c(=O)n(-c2cccc(C)c2)c(=O)c2c1c1cc(OC)ccc1n2C	0.155% (inactive)	
COc1ccc(-c2cc(C(=O)NCc3cc(OC)c(OC)c(OC)c3)[nH]n2)cc1	-1.39% (inactive)	
CN(CC(=O)NC(=O)Nc1ccccc1F)Cc1ccccc1	2.2% [at 0.501 µM] (inactive)	
Cc1cccc(CSc2nc3ccncc3n2CC(=O)N(C)C2CCCCC2)c1	-1.35% (inactive)	
Cc1cc(NC(=O)CSc2nc(C(C)C)nc3sc4c(c23)CCC(C)C4)no1 (stereo unspecified)		1 µM (active)
